From PubChem BioAssay (Tox21)
A number with no mark means an inactive call. Records with an inconclusive call do not appear. Where a call stands in place of a potency, no number is given. Calls of active or inactive are those of the source. Unless noted, the call rests on the fitted dose curve; in most records, active means well fitted curve in the direction sought with a large enough effect in the repeat runs; inconclusive means weak or mixed curves; inactive means no such curve, though single readings can be large; an effect the other way counts as inactive or inconclusive.

Tests used:
[1] = qHTS assay to identify small molecule agonists of the TGF-beta/Smad signaling pathway - cell viability counter screen (AID 1346829); further: top concentration of the series differs between compounds; nearly all actives have a fitted effect of over 45% in size
Procedure, shortened: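 Compound-treated SBE-bla HEK 293T cells (5 hr, 37 C) were assessed for viability with CellTiter-Glo in parallel with the reporter read.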

[2] = target: Thyrotropin-releasing hormone receptor (Homo sapiens) (UniProt P34981); assay: qHTS assay to identify small molecule agonists of the thyrotropin-releasing hormone receptor (TRHR) signaling pathway (AID 1346891; calls by dose curve;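 further: HEK293 cells expressing TRHR with calcium dye readout; series mostly up to about 58 µM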)
Procedure, shortened: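 Kinetic fluorescence (3 min, 1 s intervals) reported intracellular calcium after compound transfer onto TRHR-Hek293 cells pre-loaded with dye for 2 h at 37 °C.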

[3] = Human pregnane X receptor (PXR) small molecule agonists, qHTS cell viability counter screen (AID 1346977); further: nearly all actives have a fitted effect of over 50% in size
Procedure, shortened: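 HepG2 cells stably carrying the PXR-Luc reporter are cultured with 5% charcoal-stripped FBS and treated with compounds for 24hr. CellTiter-Fluor is added at 23hr and fluorescence is read after 1hr.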

[4] = Caspase-3/7 induction in HepG2 cells by small molecules, qHTS assay (AID 1346978); further: nearly all actives have a fitted effect of over 15% in size
Procedure, shortened: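 Wild-type HepG2 cells (2,000/well) were settled 5 h at 37 C, 5% CO2, then exposed to compounds in DMSO for 17 h. Caspase-3/7 activity was read by luminescence 30 min after adding Caspase-Glo 3/7 reagent at room temperature.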

[5] = Caspase-3/7 induction in CHO-K1 cells by small molecules, qHTS cell viability counter screen (AID 1346979); further: nearly all actives have a fitted effect of over 35% in size; further: potency means the concentration at half of the fitted maximal effect
Procedure, shortened: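 Seeding: 1,500 CHO-K1 cells/well. Rest: 5hr, 37C. Treatment: compounds in DMSO, 16hr. Read: CellTiter-Fluor, 1hr, fluorescence.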

[6] = Caspase-3/7 induction in CHO-K1 cells by small molecules, qHTS assay (AID 1346980); further: nearly all actives have a fitted effect of over 15% in size
Procedure, shortened: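 Wild-type cells were seeded at 1,500 per well and settled 5 hr at 37 C, 5% CO2, then exposed to DMSO-dissolved compounds for 17 hr. Caspase-Glo 3/7 reagent was added, and luminescence was read after 30min at room temperature.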

[7] = Caspase-3/7 induction in HepG2 cells by small molecules, qHTS cell viability counter screen (AID 1346981); further: nearly all actives have a fitted effect of over 30% in size; further: potency means the concentration at half of the fitted maximal effect
Procedure, shortened: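 Fluorescence read-out of live-cell protease activity (CellTiter-Fluor) after 1 hr with reagent. This was measured in the same wells as the caspase-3/7 luminescence, on HepG2 cells exposed to DMSO-dissolved compounds for 16 hr at 37 C.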

[8] = target: Nuclear receptor subfamily 1 group I member 2 (Homo sapiens) (UniProt O75469); assay: Human pregnane X receptor (PXR) small molecule agonists, qHTS assay (AID 1346982); further: nearly all actives have a fitted effect of over 35% in size
Procedure, shortened: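 HepG2 PXR-Luc reporter line, 5% charcoal-stripped FBS; 5 hr pre-incubation, compound (DMSO) 24 hr at 37 C/5% CO2; ONE-Glo 30 min RT; luminescence read-out.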

[9] = qHTS assay to identify small molecule agonists of the TGF-beta/Smad signaling pathway (AID 1346859; active means well fitted activation curve with a large enough effect in the signal ratio in the repeat runs, not every such curve was filed as active; the % refers to the signal ratio; further: series mostly up to about 77 µM)
Procedure, shortened: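 Dual-wavelength fluorescence (460/530 nm emission) quantified beta-lactamase expression under the Smad binding element in HEK 293T cells following 5 hr compound treatment at 37 C.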

[10] = target: Thyrotropin-releasing hormone receptor (Homo sapiens) (UniProt P34981); assay: qHTS assay to identify small molecule antagonists of the thyrotropin-releasing hormone receptor (TRHR) signaling pathway (AID 1346877; active means well fitted inhibition curve with a large enough effect in the repeat runs, not every such curve was filed as active; further: series mostly up to about 51 µM)
Procedure, shortened: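 HEK293/TRHR cells, 18 h, 37 °C; Ca2+ dye 2 h; cpd 5 min RT; TRH 1 nM final; fluorescence read 3 min, 1 s intervals; 15 concs, triplicate.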

Nuclear receptor subfamily 1 group I member 2 (Homo sapiens), sequence (O75469 whole entry, looked up): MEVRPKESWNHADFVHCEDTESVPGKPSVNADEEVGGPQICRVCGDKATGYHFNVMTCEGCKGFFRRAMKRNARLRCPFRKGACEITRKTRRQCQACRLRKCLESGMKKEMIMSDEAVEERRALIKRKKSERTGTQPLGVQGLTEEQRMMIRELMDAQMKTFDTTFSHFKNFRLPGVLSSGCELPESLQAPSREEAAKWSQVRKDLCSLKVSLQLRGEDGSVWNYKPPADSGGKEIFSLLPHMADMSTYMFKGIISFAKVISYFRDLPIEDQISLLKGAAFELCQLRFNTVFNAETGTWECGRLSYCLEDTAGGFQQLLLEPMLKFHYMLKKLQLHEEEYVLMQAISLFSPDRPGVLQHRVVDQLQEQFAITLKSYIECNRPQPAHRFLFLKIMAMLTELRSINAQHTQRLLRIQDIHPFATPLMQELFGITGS
Thyrotropin-releasing hormone receptor (Homo sapiens), sequence (P34981 whole entry, looked up): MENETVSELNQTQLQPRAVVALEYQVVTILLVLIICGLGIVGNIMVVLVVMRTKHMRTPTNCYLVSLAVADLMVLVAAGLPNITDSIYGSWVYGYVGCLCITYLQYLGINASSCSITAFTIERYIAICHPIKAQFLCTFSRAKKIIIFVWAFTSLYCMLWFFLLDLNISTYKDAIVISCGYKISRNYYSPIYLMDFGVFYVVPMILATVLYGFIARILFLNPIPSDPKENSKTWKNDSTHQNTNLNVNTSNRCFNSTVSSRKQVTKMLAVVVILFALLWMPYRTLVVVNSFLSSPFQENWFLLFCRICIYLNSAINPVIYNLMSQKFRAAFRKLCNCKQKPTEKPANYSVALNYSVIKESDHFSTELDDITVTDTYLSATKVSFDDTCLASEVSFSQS

Row | SMILES | outcome [1] | outcome [2] | Potency [3] | outcome [4] | Potency [5] | outcome [6] | Potency [7] | Potency [8] | outcome [9] | outcome [10]
1 | CC(=O)OC(C)c1ccccc1 (stereo unspecified) | inactive | inactive | inactive | inactive | inactive | inactive | inactive | inactive | – | –
2 | O=C(O)c1ccccc1C(=O)OCc1ccccc1 | – | inactive | inactive | inactive | inactive | inactive | inactive | – | inactive | inactive
3 | CCC(=O)OCCC(C)CCC=C(C)C (stereo unspecified) | inactive | – | – | inactive | – | inactive | inactive | inactive | inactive | –
4 | Cc1nc([N+](=O)[O-])cn1-c1ccc([N+](=O)[O-])cc1 | inactive | inactive | inactive | inactive | inactive | inactive | inactive | inactive | – | inactive
5 | CCOC(=O)OCC/C(SC(=O)OCC)=C(\C)N(C=O)Cc1cnc(C)nc1N | inactive | – | – | inactive | – | inactive | inactive | inactive | inactive | –
6 | COc1cccc2sc(N)nc12 | inactive | inactive | – | – | inactive | inactive | inactive | – | – | inactive
7 | C=C(C)C(=O)OC | inactive | – | inactive | – | inactive | inactive | inactive | inactive | – | –
8 | O=C(O)c1ccc(OCCN2CCCCC2)cc1 | inactive | – | inactive | inactive | inactive | inactive | inactive | inactive | – | –
9 | CCC(CO)CO | inactive | inactive | inactive | inactive | inactive | inactive | inactive | inactive | – | inactive
10 | C=CCOc1c(Br)cc(C(C)(C)c2cc(Br)c(OCC=C)c(Br)c2)cc1Br | inactive | – | – | – | inactive | inactive | inactive | – | – | –
11 | CCS(=O)(=O)CCn1c([N+](=O)[O-])cnc1C | – | inactive | inactive | inactive | inactive | inactive | inactive | – | inactive | inactive
12 | CC(C)COC(=O)CC(C(=O)OCC(C)C)S(=O)(=O)O (stereo unspecified) | inactive | – | inactive | inactive | – | inactive | inactive | inactive | – | –
13 | CCC1Nc2cc(Cl)c(S(N)(=O)=O)cc2S(=O)(=O)N1 (stereo unspecified) | inactive | – | inactive | – | inactive | inactive | inactive | inactive | – | –
14 | O=C1NC2NC(=O)NC2N1 (stereo unspecified) | inactive | inactive | inactive | inactive | inactive | inactive | inactive | inactive | – | inactive
15 | COc1ccc(N=Nc2cc(C)c(N=Nc3ccc(S(=O)(=O)O)cc3)cc2OC)cc1 | inactive | inactive | – | inactive | 54.5 µM (active) | inactive | 30.6 µM (active) | inactive | – | –
16 | O=C1CC[C@H](C(=O)N2CCCCC2)N1 | inactive | – | inactive | inactive | inactive | inactive | inactive | inactive | – | –
17 | CC(C)CCO | – | – | inactive | inactive | inactive | inactive | inactive | inactive | – | –
18 | Nc1cc(Cl)cc(S(=O)(=O)O)c1O | – | inactive | inactive | inactive | – | inactive | inactive | inactive | inactive | inactive
19 | Cc1cccc(C(=O)O)c1[N+](=O)[O-] | – | inactive | inactive | – | inactive | inactive | inactive | inactive | – | –
20 | CCCCC(CC)C(=O)OC(C)C (stereo unspecified) | – | inactive | inactive | inactive | inactive | inactive | inactive | inactive | – | inactive
21 | Cc1nc2ccccc2c(=O)o1 | – | – | inactive | inactive | inactive | inactive | inactive | inactive | inactive | –
22 | CNC(=O)C(c1ccccc1)c1ccccc1 | – | – | – | – | – | inactive | inactive | inactive | inactive | –
23 | Cc1ccc2c(c1)c1c3n2CCNC3CCC1 (stereo unspecified) | – | inactive | – | inactive | inactive | inactive | – | – | – | inactive
24 | Cc1oc(=O)oc1CN1CCN(c2cc3c(cc2F)c(=O)c(C(=O)O)c2n3C(C)S2)CC1 (stereo unspecified) | – | inactive | inactive | inactive | inactive | inactive | inactive | inactive | – | inactive
25 | OC[C@@H](O)[C@H](O)[C@@H](O)[C@@H](O)CO | – | – | inactive | inactive | inactive | inactive | inactive | inactive | inactive | –
26 | CN[C@@H]1[C@@H](O)[C@@H](O[C@@H]2[C@H](O)[C@H](O[C@H]3OC(CN)=CC[C@H]3N)[C@@H](N)C[C@H]2N)OCC1(C)O (stereo partly specified) | – | – | inactive | inactive | – | inactive | inactive | – | – | –
27 | CCCCCC1CCCC(=O)O1 (stereo unspecified) | – | inactive | inactive | inactive | inactive | inactive | inactive | inactive | inactive | inactive
28 | CCOC(=O)C(C)(C)C | – | – | inactive | inactive | inactive | inactive | inactive | inactive | inactive | –
